Laboratory results: PMC7862700, “An all-to-all approach to the identification of sequence-specific readers for epigenetic DNA modifications on cytosine”

Assays:
Test in all cases: DAPPL (digital affinity profiling via proximity ligation, sequencing); 10 mM Tris-HCl pH 7.5, 50 mM NaCl, 1 mM DTT, 4% glycerol, room temperature, 30 min; GST-TFs on glutathione beads, 16-mer random dsDNA library, 0.1% formaldehyde crosslink after washing; high values mean tight binding
[1] = target: T1, FLI1 (Homo sapiens, UniProt Q01543 1-452); details: protein: recombinant; tags: N-terminal GST; dsDNA, one strand shown
T1 sequence: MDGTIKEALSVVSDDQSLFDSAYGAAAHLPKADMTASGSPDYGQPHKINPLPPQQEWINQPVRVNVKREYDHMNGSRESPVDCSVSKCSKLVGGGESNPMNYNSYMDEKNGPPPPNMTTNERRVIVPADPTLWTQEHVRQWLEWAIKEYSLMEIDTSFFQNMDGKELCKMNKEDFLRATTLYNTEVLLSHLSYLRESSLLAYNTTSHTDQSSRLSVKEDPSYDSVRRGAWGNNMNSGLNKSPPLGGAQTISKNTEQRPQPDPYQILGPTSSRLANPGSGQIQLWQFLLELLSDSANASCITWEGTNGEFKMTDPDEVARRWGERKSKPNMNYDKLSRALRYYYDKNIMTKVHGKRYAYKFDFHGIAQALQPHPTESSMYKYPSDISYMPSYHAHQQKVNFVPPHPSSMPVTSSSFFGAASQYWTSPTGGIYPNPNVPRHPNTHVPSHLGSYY
In short: (§1)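 A tag-only sample was pooled with DNA-barcoded human transcription factors that had been expressed in yeast as GST fusions and captured on glutathione beads. The pools were incubated for 30 min at room temperature with 200 nmole of a random double-stranded 16-mer DNA library in Tris/NaCl/DTT/glycerol buffer, then washed, crosslinked with 0.1% formaldehyde, proximity-ligated (BsaI/T4 ligase, 1 h, 37 °C), PCR-amplified and sequenced on an Illumina NextSeq500. Binding signal is each hexamer's read frequency for a factor divided by its frequency for the tag-only sample.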

[2] = target: T2, ELK1 (Homo sapiens, UniProt P19419 1-428); details: protein: recombinant; tags: N-terminal GST; dsDNA, one strand shown
T2 sequence: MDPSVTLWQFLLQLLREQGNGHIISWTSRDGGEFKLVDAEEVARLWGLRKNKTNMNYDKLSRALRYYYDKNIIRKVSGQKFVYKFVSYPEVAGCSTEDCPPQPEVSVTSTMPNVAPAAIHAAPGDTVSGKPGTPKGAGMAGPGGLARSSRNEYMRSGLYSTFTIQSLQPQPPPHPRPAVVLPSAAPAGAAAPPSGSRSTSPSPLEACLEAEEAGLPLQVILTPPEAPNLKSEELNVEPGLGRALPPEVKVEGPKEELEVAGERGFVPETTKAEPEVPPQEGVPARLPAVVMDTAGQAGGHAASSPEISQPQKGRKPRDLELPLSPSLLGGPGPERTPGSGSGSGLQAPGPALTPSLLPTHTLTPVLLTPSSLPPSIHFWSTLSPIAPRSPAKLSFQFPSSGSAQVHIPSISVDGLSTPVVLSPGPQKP
In short: as §1

[3] = target: T3, GABPA (Homo sapiens, UniProt Q06546 1-454); details: protein: recombinant; tags: N-terminal GST; dsDNA, one strand shown
T3 sequence: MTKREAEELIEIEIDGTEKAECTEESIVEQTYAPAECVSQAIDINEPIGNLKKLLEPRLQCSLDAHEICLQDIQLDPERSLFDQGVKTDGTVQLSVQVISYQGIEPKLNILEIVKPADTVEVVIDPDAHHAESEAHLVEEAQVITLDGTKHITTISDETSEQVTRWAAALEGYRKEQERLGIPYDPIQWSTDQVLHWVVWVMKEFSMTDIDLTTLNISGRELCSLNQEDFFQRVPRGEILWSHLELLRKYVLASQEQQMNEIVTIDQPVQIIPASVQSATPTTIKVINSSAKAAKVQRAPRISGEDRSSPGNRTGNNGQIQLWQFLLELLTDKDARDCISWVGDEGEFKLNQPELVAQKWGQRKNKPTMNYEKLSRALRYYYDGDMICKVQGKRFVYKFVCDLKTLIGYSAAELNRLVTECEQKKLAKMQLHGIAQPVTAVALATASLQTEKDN
In short: as §1

[4] = target: T4, ERG (Homo sapiens, UniProt P11308 1-479); details: protein: recombinant; tags: N-terminal GST; dsDNA, one strand shown
T4 sequence: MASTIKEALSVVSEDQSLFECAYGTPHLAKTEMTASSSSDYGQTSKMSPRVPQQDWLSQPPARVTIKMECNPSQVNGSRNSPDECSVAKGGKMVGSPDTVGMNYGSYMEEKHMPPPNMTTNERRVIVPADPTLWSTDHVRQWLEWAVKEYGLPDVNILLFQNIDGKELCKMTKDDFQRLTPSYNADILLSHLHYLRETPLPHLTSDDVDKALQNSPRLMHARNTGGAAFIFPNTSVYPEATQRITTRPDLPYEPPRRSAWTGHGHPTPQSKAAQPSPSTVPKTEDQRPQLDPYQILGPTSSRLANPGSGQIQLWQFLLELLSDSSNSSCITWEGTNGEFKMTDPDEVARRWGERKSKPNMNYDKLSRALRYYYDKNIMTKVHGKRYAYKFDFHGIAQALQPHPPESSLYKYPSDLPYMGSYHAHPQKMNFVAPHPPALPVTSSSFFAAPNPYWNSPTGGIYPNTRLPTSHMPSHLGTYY
In short: as §1

[5] = target: ELF1 (Homo sapiens, UniProt P32519 1-619); details: protein: recombinant; tags: N-terminal GST; dsDNA, one strand shown
ELF1, sequence (P32519 whole entry): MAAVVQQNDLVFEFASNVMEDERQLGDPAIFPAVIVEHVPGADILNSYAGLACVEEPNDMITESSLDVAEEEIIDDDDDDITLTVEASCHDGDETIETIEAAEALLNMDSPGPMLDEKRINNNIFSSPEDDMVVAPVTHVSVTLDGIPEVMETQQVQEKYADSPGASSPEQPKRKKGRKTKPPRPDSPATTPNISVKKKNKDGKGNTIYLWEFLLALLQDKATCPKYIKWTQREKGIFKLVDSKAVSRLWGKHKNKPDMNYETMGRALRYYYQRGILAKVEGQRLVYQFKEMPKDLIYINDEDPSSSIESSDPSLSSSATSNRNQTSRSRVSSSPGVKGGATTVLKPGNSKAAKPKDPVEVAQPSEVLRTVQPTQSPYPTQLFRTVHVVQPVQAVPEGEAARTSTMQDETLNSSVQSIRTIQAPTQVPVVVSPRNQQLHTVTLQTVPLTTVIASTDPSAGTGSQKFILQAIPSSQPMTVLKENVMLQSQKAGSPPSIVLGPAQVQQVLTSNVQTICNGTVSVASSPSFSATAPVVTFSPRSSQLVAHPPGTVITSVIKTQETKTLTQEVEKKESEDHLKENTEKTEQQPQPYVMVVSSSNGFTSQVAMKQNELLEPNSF
In short: as §1

[6] = target: T5, EHF (Homo sapiens, UniProt Q9NZC4 1-300); details: protein: recombinant; tags: N-terminal GST; dsDNA, one strand shown
T5 sequence: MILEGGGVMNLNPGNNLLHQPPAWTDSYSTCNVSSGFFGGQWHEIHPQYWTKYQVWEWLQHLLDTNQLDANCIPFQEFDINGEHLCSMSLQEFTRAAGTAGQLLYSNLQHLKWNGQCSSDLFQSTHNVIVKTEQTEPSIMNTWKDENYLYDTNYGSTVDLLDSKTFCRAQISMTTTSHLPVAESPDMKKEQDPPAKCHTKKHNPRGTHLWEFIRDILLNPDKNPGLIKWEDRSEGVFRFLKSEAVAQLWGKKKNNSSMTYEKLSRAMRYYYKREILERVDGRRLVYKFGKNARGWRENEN
In short: as §1

[7] = target: SPI1 (Homo sapiens, UniProt P17947 1-270); details: protein: recombinant; tags: N-terminal GST; dsDNA, one strand shown
In short: as §1

[8] = target: SPIB (Homo sapiens, UniProt Q01892 1-262); details: protein: recombinant; tags: N-terminal GST; dsDNA, one strand shown
SPIB, sequence (Q01892 whole entry): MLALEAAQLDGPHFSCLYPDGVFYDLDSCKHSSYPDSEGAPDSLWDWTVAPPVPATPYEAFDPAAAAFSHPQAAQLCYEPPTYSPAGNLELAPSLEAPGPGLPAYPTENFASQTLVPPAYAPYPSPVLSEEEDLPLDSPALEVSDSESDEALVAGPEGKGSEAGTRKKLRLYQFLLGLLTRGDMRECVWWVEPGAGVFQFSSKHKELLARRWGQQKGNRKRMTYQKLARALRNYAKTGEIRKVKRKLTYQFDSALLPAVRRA
In short: as §1

[9] = target: T6, ELK3 (Homo sapiens, UniProt P41970 1-407); details: protein: recombinant; tags: N-terminal GST; dsDNA, one strand shown
T6 sequence: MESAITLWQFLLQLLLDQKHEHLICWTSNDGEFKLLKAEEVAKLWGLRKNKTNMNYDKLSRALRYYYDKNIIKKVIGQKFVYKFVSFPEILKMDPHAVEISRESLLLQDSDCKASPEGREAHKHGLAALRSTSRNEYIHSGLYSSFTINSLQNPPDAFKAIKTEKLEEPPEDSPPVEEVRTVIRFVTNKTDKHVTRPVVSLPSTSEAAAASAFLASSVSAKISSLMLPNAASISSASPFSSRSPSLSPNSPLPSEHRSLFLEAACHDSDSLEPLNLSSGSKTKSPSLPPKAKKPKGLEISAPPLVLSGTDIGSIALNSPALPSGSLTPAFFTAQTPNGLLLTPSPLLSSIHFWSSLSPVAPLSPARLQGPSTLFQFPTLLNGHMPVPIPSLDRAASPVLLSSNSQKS
In short: as §1

[10] = target: T7, FEV (Homo sapiens, UniProt Q99581 1-238); details: protein: recombinant; tags: N-terminal GST; dsDNA, one strand shown
T7 sequence: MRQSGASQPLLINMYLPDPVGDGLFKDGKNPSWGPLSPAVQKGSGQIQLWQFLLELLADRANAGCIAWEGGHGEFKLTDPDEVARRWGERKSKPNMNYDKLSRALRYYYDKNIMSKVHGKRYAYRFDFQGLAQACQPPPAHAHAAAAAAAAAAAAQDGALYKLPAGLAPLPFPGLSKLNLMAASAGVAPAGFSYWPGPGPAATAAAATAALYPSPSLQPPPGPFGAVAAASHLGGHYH
In short: as §1

[11] = target: ETV5 (Homo sapiens, UniProt P41161 1-510); details: protein: recombinant; tags: N-terminal GST; dsDNA, one strand shown
ETV5, sequence (P41161 whole entry): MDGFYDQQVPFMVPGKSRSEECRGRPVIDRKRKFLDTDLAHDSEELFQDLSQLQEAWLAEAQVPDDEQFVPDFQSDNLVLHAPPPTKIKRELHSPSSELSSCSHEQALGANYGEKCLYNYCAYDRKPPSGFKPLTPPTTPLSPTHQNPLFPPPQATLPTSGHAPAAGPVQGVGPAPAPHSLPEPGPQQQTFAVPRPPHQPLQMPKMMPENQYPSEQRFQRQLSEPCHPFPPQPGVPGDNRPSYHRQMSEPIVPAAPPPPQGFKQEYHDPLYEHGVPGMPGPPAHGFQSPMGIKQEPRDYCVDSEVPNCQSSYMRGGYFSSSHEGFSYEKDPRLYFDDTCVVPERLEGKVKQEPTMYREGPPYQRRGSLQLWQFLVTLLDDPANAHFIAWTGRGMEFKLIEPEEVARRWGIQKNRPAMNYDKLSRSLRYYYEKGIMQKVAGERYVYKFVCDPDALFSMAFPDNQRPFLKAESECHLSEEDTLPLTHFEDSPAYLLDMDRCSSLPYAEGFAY
In short: as §1

[12] = target: HSF1 (Homo sapiens, UniProt Q00613 1-529); details: protein: recombinant; tags: N-terminal GST; chain copies: 3; dsDNA, one strand shown
HSF1, sequence (Q00613 whole entry): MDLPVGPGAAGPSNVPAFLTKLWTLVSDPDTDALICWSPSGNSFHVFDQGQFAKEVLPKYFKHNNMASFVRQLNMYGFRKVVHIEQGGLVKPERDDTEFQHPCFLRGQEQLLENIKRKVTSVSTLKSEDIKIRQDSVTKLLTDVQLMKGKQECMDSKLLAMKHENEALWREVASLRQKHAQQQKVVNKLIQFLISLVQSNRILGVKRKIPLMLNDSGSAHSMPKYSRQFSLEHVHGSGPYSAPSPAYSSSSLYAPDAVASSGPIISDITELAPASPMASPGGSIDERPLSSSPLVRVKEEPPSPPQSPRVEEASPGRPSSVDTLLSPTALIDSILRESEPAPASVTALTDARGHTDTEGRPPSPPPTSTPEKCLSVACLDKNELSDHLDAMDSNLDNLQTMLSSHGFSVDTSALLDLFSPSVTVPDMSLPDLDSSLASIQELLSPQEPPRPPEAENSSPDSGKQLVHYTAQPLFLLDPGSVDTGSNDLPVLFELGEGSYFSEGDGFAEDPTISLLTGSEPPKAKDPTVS
In short: as §1

[13] = target: T8, SPIC (Homo sapiens, UniProt Q8N5J4 1-248); details: protein: recombinant; tags: N-terminal GST; dsDNA, one strand shown
T8 sequence: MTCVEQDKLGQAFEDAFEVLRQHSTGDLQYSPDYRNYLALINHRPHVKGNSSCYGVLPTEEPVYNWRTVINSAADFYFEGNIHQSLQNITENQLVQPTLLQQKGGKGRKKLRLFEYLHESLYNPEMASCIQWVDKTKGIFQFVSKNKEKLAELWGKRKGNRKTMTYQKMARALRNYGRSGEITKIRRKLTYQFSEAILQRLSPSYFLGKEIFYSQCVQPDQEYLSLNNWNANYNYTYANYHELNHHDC
In short: as §1

[14] = target: ELF4 (Homo sapiens, UniProt Q99607 1-663); details: protein: recombinant; tags: N-terminal GST; dsDNA, one strand shown
ELF4, sequence (Q99607 whole entry): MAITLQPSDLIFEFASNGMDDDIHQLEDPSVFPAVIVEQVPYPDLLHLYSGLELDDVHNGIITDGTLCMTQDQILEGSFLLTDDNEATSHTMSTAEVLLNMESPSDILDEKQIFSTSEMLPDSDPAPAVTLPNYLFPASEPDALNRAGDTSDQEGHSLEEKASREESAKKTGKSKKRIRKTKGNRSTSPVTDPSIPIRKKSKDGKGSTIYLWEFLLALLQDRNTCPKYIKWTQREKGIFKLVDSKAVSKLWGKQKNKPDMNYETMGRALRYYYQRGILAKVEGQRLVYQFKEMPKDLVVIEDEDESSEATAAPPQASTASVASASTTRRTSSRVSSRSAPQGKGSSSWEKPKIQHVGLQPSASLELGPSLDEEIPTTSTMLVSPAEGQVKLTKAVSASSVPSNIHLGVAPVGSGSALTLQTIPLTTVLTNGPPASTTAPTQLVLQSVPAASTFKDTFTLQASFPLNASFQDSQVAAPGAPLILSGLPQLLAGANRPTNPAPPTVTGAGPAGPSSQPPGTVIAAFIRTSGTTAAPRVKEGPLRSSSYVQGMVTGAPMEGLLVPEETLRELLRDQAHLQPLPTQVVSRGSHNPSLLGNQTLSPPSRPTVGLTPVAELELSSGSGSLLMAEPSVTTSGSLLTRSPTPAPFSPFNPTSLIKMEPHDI
In short: as §1

[15] = target: T9, ELK4 (Homo sapiens, UniProt P28324-2 1-405); details: protein: recombinant; tags: N-terminal GST; dsDNA, one strand shown
T9 sequence: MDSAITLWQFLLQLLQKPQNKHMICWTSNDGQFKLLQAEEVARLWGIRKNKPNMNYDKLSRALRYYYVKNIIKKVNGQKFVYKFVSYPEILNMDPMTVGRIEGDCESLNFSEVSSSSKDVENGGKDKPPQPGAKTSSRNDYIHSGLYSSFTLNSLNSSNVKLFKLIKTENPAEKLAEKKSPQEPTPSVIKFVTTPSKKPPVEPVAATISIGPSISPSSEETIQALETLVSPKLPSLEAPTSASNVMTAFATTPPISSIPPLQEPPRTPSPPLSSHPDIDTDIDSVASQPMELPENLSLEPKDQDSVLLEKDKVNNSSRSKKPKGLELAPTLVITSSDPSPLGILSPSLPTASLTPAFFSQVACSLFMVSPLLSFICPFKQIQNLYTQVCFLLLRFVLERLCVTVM
In short: as §1

[16] = target: T10, ETV2 (Homo sapiens, UniProt O00321 1-342); details: protein: recombinant; tags: N-terminal GST; dsDNA, one strand shown
T10 sequence: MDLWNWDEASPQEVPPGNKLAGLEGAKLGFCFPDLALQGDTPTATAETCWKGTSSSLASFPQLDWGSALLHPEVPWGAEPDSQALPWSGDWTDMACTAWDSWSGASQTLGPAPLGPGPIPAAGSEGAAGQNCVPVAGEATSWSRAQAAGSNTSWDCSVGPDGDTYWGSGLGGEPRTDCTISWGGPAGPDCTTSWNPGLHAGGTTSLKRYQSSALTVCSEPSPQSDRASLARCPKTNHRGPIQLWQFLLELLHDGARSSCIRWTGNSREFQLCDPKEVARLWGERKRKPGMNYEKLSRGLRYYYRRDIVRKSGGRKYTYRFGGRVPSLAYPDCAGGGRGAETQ
In short: as §1

[17] = target: T11, ELF3 (Homo sapiens, UniProt P78545 1-371); details: protein: recombinant; tags: N-terminal GST; dsDNA, one strand shown
T11 sequence: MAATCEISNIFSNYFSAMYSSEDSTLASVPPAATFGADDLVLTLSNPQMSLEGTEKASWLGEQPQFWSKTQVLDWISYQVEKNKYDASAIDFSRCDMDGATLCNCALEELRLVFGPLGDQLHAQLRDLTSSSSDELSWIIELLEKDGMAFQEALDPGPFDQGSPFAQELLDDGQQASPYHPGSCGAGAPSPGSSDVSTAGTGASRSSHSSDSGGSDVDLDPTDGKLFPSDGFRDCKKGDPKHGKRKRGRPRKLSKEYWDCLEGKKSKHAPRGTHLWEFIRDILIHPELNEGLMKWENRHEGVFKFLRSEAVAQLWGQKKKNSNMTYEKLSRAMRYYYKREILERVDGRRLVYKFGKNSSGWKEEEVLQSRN
In short: as §1

[18] = target: CRX (Homo sapiens, UniProt O43186 1-299); details: protein: recombinant; tags: N-terminal GST; dsDNA, one strand shown
CRX, sequence (O43186 whole entry): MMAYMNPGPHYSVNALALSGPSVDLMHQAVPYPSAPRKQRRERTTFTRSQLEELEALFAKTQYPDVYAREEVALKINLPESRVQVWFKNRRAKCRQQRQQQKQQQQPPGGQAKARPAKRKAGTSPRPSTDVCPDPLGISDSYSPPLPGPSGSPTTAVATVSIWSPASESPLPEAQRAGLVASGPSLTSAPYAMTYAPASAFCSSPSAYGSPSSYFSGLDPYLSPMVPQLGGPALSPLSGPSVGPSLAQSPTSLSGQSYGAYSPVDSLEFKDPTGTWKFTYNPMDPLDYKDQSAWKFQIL
In short: as §1

[19] = target: ETV1 (Homo sapiens, UniProt P50549 1-477); details: protein: recombinant; tags: N-terminal GST; dsDNA, one strand shown
ETV1, sequence (P50549 whole entry): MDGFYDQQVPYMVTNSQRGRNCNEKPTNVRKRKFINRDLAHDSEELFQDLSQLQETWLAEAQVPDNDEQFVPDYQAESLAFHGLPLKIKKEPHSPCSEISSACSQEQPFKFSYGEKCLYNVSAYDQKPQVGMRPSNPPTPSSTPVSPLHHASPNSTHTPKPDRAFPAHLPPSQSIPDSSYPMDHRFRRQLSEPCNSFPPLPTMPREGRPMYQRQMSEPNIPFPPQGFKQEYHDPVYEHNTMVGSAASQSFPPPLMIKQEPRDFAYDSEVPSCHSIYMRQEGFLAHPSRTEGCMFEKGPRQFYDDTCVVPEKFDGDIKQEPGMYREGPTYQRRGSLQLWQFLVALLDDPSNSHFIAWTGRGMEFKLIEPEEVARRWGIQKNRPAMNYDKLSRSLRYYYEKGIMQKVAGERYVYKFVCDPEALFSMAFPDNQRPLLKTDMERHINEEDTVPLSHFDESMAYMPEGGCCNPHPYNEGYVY
In short: as §1

TTTTCG was tested, and the binding signal [1] was 1.18 fold enrichment (6-mer frequency, TF over GST control), the binding signal [2] was 1.28 fold enrichment (6-mer frequency, TF over GST control) and the binding signal [3] was 1.24 fold enrichment (6-mer frequency, TF over GST control). For the same sequence, the binding signal [4] was 1.2 fold enrichment (6-mer frequency, TF over GST control), the binding signal [5] was 1.22 fold enrichment (6-mer frequency, TF over GST control) and the binding signal [6] was 1.25 fold enrichment (6-mer frequency, TF over GST control). For the same sequence, the binding signal [7] was 1.27 fold enrichment (6-mer frequency, TF over GST control), the binding signal [8] was 1.16 fold enrichment (6-mer frequency, TF over GST control) and the binding signal [9] was 1.35 fold enrichment (6-mer frequency, TF over GST control). For the same sequence, the binding signal [10] was 1.23 fold enrichment (6-mer frequency, TF over GST control), the binding signal [11] was 1.27 fold enrichment (6-mer frequency, TF over GST control) and the binding signal [12] was 1.53 fold enrichment (6-mer frequency, TF over GST control). For the same sequence, the binding signal [13] was 1.11 fold enrichment (6-mer frequency, TF over GST control), the binding signal [14] was 1.29 fold enrichment (6-mer frequency, TF over GST control) and the binding signal [15] was 1.08 fold enrichment (6-mer frequency, TF over GST control). For the same sequence, the binding signal [16] was 1.33 fold enrichment (6-mer frequency, TF over GST control), the binding signal [17] was 1.11 fold enrichment (6-mer frequency, TF over GST control) and the binding signal [18] was 1.28 fold enrichment (6-mer frequency, TF over GST control). For the same sequence, the binding signal [19] was 1.2 fold enrichment (6-mer frequency, TF over GST control).
